Compound activity deposited in PubChem by National Center for Advancing Translational Sciences (NCATS).
Sampled rows, rich in hits. Any-hit rate of the full collection: about 17%.
DT40 TDP1 CPT: growth inhibition of DT40 Tdp1-/-;hTDP1 cells with camptothecin (screen for TDP1 inhibitors); chicken DT40 Tdp1-/-;hTDP1 cells + 20 nM CPT, ATP luminescence, 48 h; Potency, µM (titrated, usually from 46.2 µM), for the others: top-dose activity change, negative = growth inhibition, most hits filed as inhibitors; 420,000 compounds, 12% hits; AID 686979; note: % is set by controls: 0 for no effect and ±100 for the full control effect; nearly all actives have a fitted effect of over 55% in size
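Chicken DT40 Tdp1-/- cells complemented with human TDP1, 400 cells/well, exposed to compounds plus 20 nM camptothecin for at least 48 h at 37 C; viability read as ATP content by CellTiter-Glo luminescence.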
HT1080NT lethal: kills 2HG-producing HT-1080-NT fibrosarcoma cells; AID 686970; 360,000 compounds, 1.6% hits; Potency, µM (titrated, usually from 46.1 µM), inactives show top-dose activity, negative = less viability, usual class: cytotoxic; HT-1080-NT fibrosarcoma viability, CellTiter-Glo ATP luminescence, 48 h;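 note: NT is the 2HG producing partner of a matched IDH1 knockdown line; 0% = DMSO-treated cells and -100% = media-only wells without cells; nearly all actives have a fitted effect of over 55% in size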
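750 cells/well, RPMI + 5% FBS; 2 h settle, compound pin-transfer, 48 h at 37 degrees C. CellTiter-Glo 10 min RT, luminescence. Normalized to DMSO and media-only wells.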
TGFb inhibitor: TGF-b pathway inhibition. HepG2 CAGA-GFP TGF-b/SMAD3 reporter, GFP fluorescence, 18 h; TGF-beta stimulated, 500 pg/mL final. Potency, µM (titrated, usually from 46.1 µM), for the others: at the highest dose activity, negative = inhibition, most hits filed as inhibitors. 410,000 compounds, 1.2% hits. AID 588855; note: % is set by controls: 0 for no effect and ±100 for the full control effect; nearly all actives have a fitted effect of over 65% in size
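GFP signal (ex488/em500-530) from TGF-beta-stimulated HEPG2 CAGA-GFP cells, 500 pg/mL final, 18 h at 37 degrees C in DMEM plus 1% FBS, normalized to unstimulated and DMSO-stimulated controls.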
DT40 TDP1 no CPT: qHTS for Inhibitors of human tyrosyl-DNA phosphodiesterase 1 (TDP1): qHTS in cells in absence of CPT; DT40 Tdp1-/- hTDP1 cells, no CPT, ATP luminescence, 48 h; Potency, µM (titrated, usually from 46.2 µM), for inactives: top-dose activity change, negative = growth inhibition, actives largely listed as inhibitors; 420,000 compounds, 15% hits; note: % is set by controls: 0 for no effect and ±100 for the full control effect; nearly all actives have a fitted effect of over 55% in size
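Chicken DT40 Tdp1-/- cells complemented with human TDP1, screened without camptothecin (DMSO vehicle only), 400 cells/well. Compounds pin-transferred, cells incubated at 37 °C for at least 48 hr. Growth read as ATP-dependent luminescence (CellTiter-Glo, 30 min at RT).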
HepG2 tox: HepG2 cytotoxicity, counter-screen for TGF-b inhibitors; Potency, µM (doses to about 46.1 µM), without a hit: top-dose activity change, negative = cytotoxicity, actives largely listed as cytotoxic; 410,000 compounds, 0.76% hits; HepG2 CAGA-GFP viability, ATP luminescence, 18 h
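CellTiter-Glo luminescence gave cytotoxicity after 18 hours at 37 degrees C. The cells were HepG2 CAGA-GFP in 1% FBS DMEM, stimulated with 500 pg/mL TGF-beta after compound addition. %Activity was normalised to no-cell wells (complete cell-killing) and DMSO (no toxicity), and curves were fitted and classified.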
HT1080 IDH1KD tx: toxicity to HT-1080 IDH1 knockdown cells (counter line); HT-1080 IDH1 knockdown viability, ATP luminescence, 48 h; AID 686971; Potency, µM (doses to about 46.1 µM), inactives show top-dose activity, negative = toxicity, actives largely listed as cytotoxic; 360,000 compounds, 2% hits;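 note: 0% = DMSO wells and -100% = cell-free medium wells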
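Cytotoxicity counter-line: IDH1KD HT-1080, 48 h, CellTiter-Glo. Curves classed by r2, magnitude and activity.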
* = called active by the depositor; ? = inconclusive; . = not tested or not shown; [ ] = remark or other dose. Calls come from the whole dose curve; as a rule, active = well fitted curve in the direction sought with a large enough effect; inconclusive = small, poorly fitted or top-dose-only effect, or another doubt; inactive = no such curve, though single readings can be large; an effect the other way counts as inactive or inconclusive. Potency is the fitted concentration of half-maximal effect.

SMILES	DT40 TDP1 CPT	HT1080NT lethal	TGFb inhibitor	DT40 TDP1 no CPT	HepG2 tox	HT1080 IDH1KD tx
CCOC(=O)c1[nH]c(C)c(C(=O)/C=C/c2ccc(C(=O)O)cc2)c1C	9%	-2%	8%	-22%	27%	?
CS(=O)(=O)Nc1cccc(-c2ccc3ncnc(NC4CCNCC4)c3c2)c1	-1%	.	.	-5%	.	.
CNC(C)C#Cc1c(-c2cc(OC)c(OC)c(OC)c2)noc1C (stereo unspecified)	?	-16%	?	16µM*	-34%	-2%
Cc1ccc(-c2nnc(Nc3ccc(Br)cc3)c3ccccc23)cc1S(=O)(=O)NCC1CCCO1 (stereo unspecified)	16µM*	.	?	4.1µM*	-14%	.
O=C1c2cccc3cccc(c23)C(=O)N1CCN1CCN(CC(O)COc2ccc3ccccc3c2)CC1 (stereo unspecified)	18µM*	?	0%	10µM*	4%	?
Cc1ccc(/C=N/N(C)S(=O)(=O)c2ccc(C)cc2)cc1	23µM*	-12%	-26%	21µM*	-5%	-21%
Cc1cccc(-c2nn3c(=O)cc(CN4CCN(C(=O)/C=C/c5ccccc5)CC4)nc3s2)c1	-2%	.	?	?	-13%	.
Cc1ccc(S(=O)(=O)NCCc2cc3ccc(C)c(C)c3[nH]c2=O)cc1	?	3%	0%	18µM*	8%	-3%
CC(C)(C)n1nnnc1C(c1ccccc1)N1CCN(c2ncccc2C(F)(F)F)CC1 (stereo unspecified)	18µM*	-2%	.	26µM*	.	-11%
CCn1cc(CN2CCC(C(=O)Nc3ccc(Oc4ccccc4F)cc3)CC2)c(C)n1	?	-13%	-7%	26µM*	-27%	?
CCn1c(Cc2ccc(OC)cc2)nnc1SCc1nc2ccccc2c(=O)[nH]1	-6%	-3%	-1%	-18%	-7%	0%
CC1=C(C(=O)Nc2cccc(C)n2)C(c2ccc3c(c2)OCO3)C2=C(CC(c3ccco3)CC2=O)N1 (stereo unspecified)	-10%	0%	-11%	-7%	2%	-1%
COc1ccc(Cc2nnc(SCC(=O)Nc3cc(Cl)ccc3C)[nH]c2=O)cc1	-5%	-1%	-5%	?	-17%	-7%
O=C(NC(=S)N1CCN(c2nc(-c3ccccc3)cs2)CC1)c1cncc(Br)c1	10µM*	-16%	?	?	-47%	-16%
CC(C)S(=O)(=O)c1oc(-c2cccs2)nc1S(=O)(=O)c1ccc(F)cc1	0.65µM*	.	2.5µM*	0.46µM*	3.5µM*	.
COc1cc(C(CC(=O)NCc2ccc(F)cc2)N2Cc3ccccc3C2=O)cc(OC)c1OC (stereo unspecified)	?	.	4%	16µM*	-14%	.
O=C1CC(=O)N(CCc2ccc(F)cc2)C(=O)N1	-7%	9%	-1%	-29%	3%	7%
O=C1[C@H]2[C@@H](c3ccccc3)N[C@]3(CCCN(CC4CCCCC4)C3=O)[C@H]2C(=O)N1Cc1ccccc1	?	3%	?	?	-50%	-3%
C=CCNc1nc(NCc2ccccc2)c(C#N)c2c1CN(C)CC2	18µM*	?	-1%	?	-61%	?
CC(=O)Nc1ccc(NC(=O)COc2c(C)cc(Br)cc2C)cc1	-5%	-9%	-24%	-3%	-30%	-8%
CCOC(=O)c1cc(S(=O)(=O)Nc2ccccc2)[nH]n1	-15%	.	49%	-16%	7%	.
COc1ccc(/C=N/N=C/c2ccc(OC)c(O)c2)cc1O	-5%	-4%	0%	-11%	-11%	-2%
Nc1cc(N)nc(SCC(=O)NC(=O)NC2CCCC2)n1	-5%	8%	1%	-9%	1%	4%
COc1ccc2c(c1)CCc1cnc(-n3ncc(C(=O)NCC(C)(C)CN(C)C)c3C)nc1-2	5%[9.04 µM]	.	.	?	.	.
COC(=O)c1ccccc1-c1cc(C)cc2c1OC(CNC(=O)c1cc(C)n(C)n1)C2 (stereo unspecified)	8%[9.04 µM]	.	.	?	.	.
SMILES	DT40 TDP1 CPT	HT1080NT lethal	TGFb inhibitor	DT40 TDP1 no CPT	HepG2 tox	HT1080 IDH1KD tx
O=C(C[n+]1ccccc1Cl)c1ccc2c(c1)CCCC2	?	.	-4%	?	-73%	.
CCc1ccc(OCc2ccccc2C(=O)Nc2ccc3nc(C)cc(N)c3c2)cc1	5µM*	.	4µM*	3.2µM*	4µM*	.
CC(=O)c1ccc(NC(=O)CSc2nnc3ccc(-c4ccc(F)cc4)nn23)cc1	-9%	.	-1%	2%	5%	.
O=C(Oc1ccc(Cl)cc1)c1ccc2nccnc2c1	4%	15%	5%	-15%	-10%	11%
COc1cc(/C=C2\COC/C(=C\c3ccc(O)c(OC)c3)C2=O)ccc1O	3.3µM*	?	6.3µM*	3.3µM*	-23%	?
COc1ccccc1NS(=O)(=O)c1cccc(C(=O)NCc2ccco2)c1	-16%	-5%	-8%	-22%	4%	-11%
CSc1nc2sc3c(c2c(=O)n1-c1ccccc1C)CCCC3	23µM*	.	?	16µM*	-6%	.
OC(c1ccc(F)cc1)c1ncc(-c2ccc3ccccc3c2)[nH]1 (stereo unspecified)	?	?	?	?	-43%	?
CCN(c1cc(C)cc(C)c1)S(=O)(=O)c1nnc(NC(=O)c2cccc(F)c2)s1	12µM*	.	-28%	13µM*	-43%	.
CCS(=O)(=O)N1CCc2cc(C(=O)Nc3cc(Cl)ccc3C)ccc21	29µM*	.	22%	23µM*	-19%	.
